Laboratory results as given in the supplement of paper PMC11383364.

system: SUM149; test: percent difference in area under dose-response curve of relative cell number, RPMI vs HPLM; higher = drug relatively more effective in HPLM than RPMI (negative = less effective in HPLM); conditions: treatment time: 72 h; dose range: 10-point, 1 nM to 20 µM; media compared: RPMI vs HPLM
Protocol: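 SUM149 triple-negative breast cancer cells, 500 cells/well in 384-well plates, were grown in RPMI or human plasma-like medium (HPLM) with 5% dialyzed FBS. They were pin-transferred with an anticancer plus metabolic-inhibitor library in 10-point dose series (20 µM to 1 nM). After 72 h, cells were fixed, stained with bisbenzimide and counted by Acumen plate cytometry. The AUC of relative survival vs dose was computed per medium, and the percent difference in AUC between RPMI and HPLM is reported.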

Compound | percent difference in area under dose-response curve [%]
CCN(CC)CCCCNc1ncc2cc(-c3cc(OC)cc(OC)c3)c(NC(=O)NC(C)(C)C)nc2n1 | 1.69
C=CS(=O)(=O)NC1CCN(C(=O)CNc2cc(I)c(Cl)cc2OC)CC1 [KRas_G12C_inhibitor_9] | -1.74
Cn1cnc([N+](=O)[O-])c1Sc1ncnc2[nH]cnc12 [Azathioprine] | -50.6
C#Cc1cccc(Nc2ncnc3cc(OCCOC)c(OCCO)cc23)c1 | -0.553
Cc1cnc(-c2cnc(NCCNc3ccc(C#N)cn3)nc2-c2ccc(Cl)cc2Cl)[nH]1 | 7.14
Cc1nc(Nc2ncc(C(=O)Nc3c(C)cccc3Cl)s2)cc(N2CCN(CCO)CC2)n1 [Dasatinib] | 41.7
Cc1cnc(Nc2ccc(OCCN3CCCC3)cc2)nc1Nc1cccc(S(=O)(=O)NC(C)(C)C)c1 | -10.7
CC(C)(C)c1cc(C(=O)C(C#N)=NNc2cccc(Cl)c2)no1 | -6.64
COc1cccc2c1C(=O)c1c(O)c3c(c(O)c1C2=O)C[C@@](O)(C(=O)CO)C[C@@H]3O[C@H]1C[C@H](N)[C@H](O)[C@H](C)O1 [Doxorubicin] | -24.4
COC(=O)Nc1nc2cc(C(=O)c3cccs3)ccc2[nH]1 [Nocodazole] | -17.2
CC(C)CC(=O)Nc1n[nH]c2c1CN(C(=O)C1CCN(C)CC1)C2(C)C | -18.5
Nc1nc(Cl)nc2c1ncn2[C@@H]1O[C@H](CO)[C@@H](O)[C@@H]1F [Clofarabine] | -18.6
CC(C)Oc1ccc(C(=O)N[C@H](CNC(=O)CN(C)C)Cc2ccc(-c3cn4cccc([C@H](C)O)c4n3)cc2)cc1Cl | -23.9
Cc1nc(Nc2n[nH]c3c2CN(C(=O)N[C@H](CN(C)C)c2ccccc2)C3(C)C)c2sccc2n1 | -62.7
CO[C@H]1/C=C\C=C(/C)C(=O)NC2=CC(=O)C(NCCN(C)C)=C(C[C@@H](C)C[C@H](OC)[C@H](O)[C@@H](C)/C=C(\C)[C@@H]1OC(N)=O)C2=O | -30.8
Nc1ccccc1NC(=O)c1ccc(CNc2nccc(-c3cccnc3)n2)cc1 [Mocetinostat] | 0.546
CCOc1ccn(-c2ccc(F)cc2)c(=O)c1C(=O)Nc1ccc(Oc2ccnc(N)c2Cl)c(F)c1 | -1.99
CN(Cc1cnc2nc(N)nc(N)c2n1)c1ccc(C(=O)N[C@@H](CCC(=O)O)C(=O)O)cc1 [Methotrexate] | -7.17
O=C(NOC[C@H](O)CO)c1ccc(F)c(F)c1Nc1ccc(I)cc1F | -8.94
Cc1cccc(-c2[nH]c(C(C)(C)C)nc2-c2ccc3nccnc3c2)n1 | -7.49

Compound | percent difference in area under dose-response curve [%]
O=c1[nH]c(=O)n(C2CCCO2)cc1F (stereo not given) [Ftorafur] | -2.37
OC(c1cc(C(F)(F)F)nc2c(C(F)(F)F)cccc12)C1CCCCN1 (stereo not given) [Mefloquine] | 3.47
COc1c(C)c2c(c(O)c1C/C=C(\C)CCC(=O)O)C(=O)OC2 [Mycophenolic_Acid] | -8.4
O=C(c1ccc(OCCN2CCCCC2)cc1)c1c(-c2ccc(O)cc2)sc2cc(O)ccc12 [Evista] | 2.48
CCC1=C[C@@H]2CN(C1)Cc1c([nH]c3ccccc13)[C@@](C(=O)OC)(c1cc3c(cc1OC)N(C)[C@H]1[C@@](O)(C(=O)OC)[C@H](OC(C)=O)[C@]4(CC)C=CCN5CC[C@]31[C@@H]54)C2 [Vinorelbine_Tartrate] | -41
CC(C)[C@H](C(=O)Nc1ccc(C(=O)NO)cc1)c1ccccc1 | -15.2
CCNC(=O)c1noc(-c2cc(Cl)c(O)cc2O)c1-c1ccc(OC)cc1 | -12.2
Cc1cc(Nc2nc(N[C@@H](C)c3ncc(F)cn3)ncc2Cl)[nH]n1 | -7.89
c1ccc(Cn2c(-c3ccc(OC[C@H](C4CCNCC4)n4c(-c5ccccc5)nc5ccccc54)cc3)nc3ccccc32)cc1 [Deltarasin] | -7.63
CC(=O)c1c(C)c2cnc(Nc3ccc(N4CCNCC4)cn3)nc2n(C2CCCC2)c1=O | -11.4
COc1cc(Nc2ncc(F)c(Nc3ccc4c(n3)NC(=O)C(C)(C)O4)n2)cc(OC)c1OC | 6.12
Nc1nc2c(c(=O)[nH]1)C[C@@H](CCc1ccc(C(=O)N[C@@H](CCC(=O)O)C(=O)O)cc1)CN2 [Lometrexol] | -68
Cc1ccc(C)c(Oc2ccncc2C(=O)N2CCN(C3CC3)c3ccccc32)c1 | -4.99
C/C=C1\NC(=O)[C@H]2CSSCC/C=C/[C@H](CC(=O)N[C@H](C(C)C)C(=O)N2)OC(=O)[C@H](C(C)C)NC1=O [Romidepsin] | -30.5
COC(=O)c1ccc2c(c1)NC(=O)/C2=C(\Nc1ccc(N(C)C(=O)CN2CCN(C)CC2)cc1)c1ccccc1 | 3.26
O=C(Nc1ccc(OC(F)(F)F)cc1)c1sccc1NCc1ccnc2ccccc12 | 6.56
Fc1cc(-c2cccc3ncc(-c4cnn(C5CCNCC5)c4)nc23)cc(F)c1CN1CCOCC1 | 2.04
CC(C)(C#N)c1cc(Cn2cncn2)cc(C(C)(C)C#N)c1 [Anastrozole] | -1.33
Cn1cc(CNCC2CCN(c3ncc(C(=O)NO)cn3)CC2)c2ccccc21 | -19.7
O=c1cc(-c2cccc3c2Sc2ccccc2S3)oc(N2CCOCC2)c1 | 4.24
